MCF10A rerep: induces DNA re-replication in MCF 10a normal breast cells; MCF 10A DNA re-replication, Hoechst nuclear intensity, 48 h; Potency, µM (doses to about 46.1 µM), for inactives: at the top dose activity, positive = re-replication, most hits filed as activators; actives 2.9% (n = 350,000); AID 624296; further: potency means the concentration at half of the fitted maximal effect; % of control where 0% means no effect; nearly all actives have a fitted effect of over 50% in size
Giardia killer: kills Giardia lamblia. AID 540267. activity change, % at 7.66 µM, hits read low. actives 0.15% (n = 340,000). Giardia lamblia trophozoite viability; in the data active means activity change below about -80%; inconclusive means between about -30% and that limit;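 further: parasites exposed to compound for two days anaerobically before the ATP read; on the % scale 0 is the no-effect control and ±100 the full control effect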
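Giardia lamblia trophozoites (100 cells/well) were incubated with compounds for 48 h at 37 deg C under anaerobic conditions. Viability was read as ATP content by one-step luminescence after 15-30 min at room temperature.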
uPA generation: inhibitors of cell surface uPA generation; cell surface uPA generation assay, qHTS; Potency, µM (titrated, usually from 38.3 µM), for inactives: top-dose activity change, negative = inhibition, most hits filed as inhibitors; actives 0.31% (n = 330,000); active means well fitted inhibition curve with a large enough effect; inconclusive means small, poorly fitted or top-dose-only effect; inactive means no such curve, though single readings can be large or run the other way; tested in mouse RAW 264.7 cells; further: potency means the concentration at half of the fitted maximal effect; on the % scale 0 is the no-effect control and ±100 the full control effect; nearly all actives have a fitted effect of over 55% in size
SW480 rereplic: induces DNA re-replication in SW480 colon adenocarcinoma cells; actives 1.8% (n = 340,000); Potency, µM (top dose mostly 46.1 µM), for inactives: at the highest dose re-replication activation, most hits filed as activators; SW480 DNA re-replication, Hoechst DNA content imaging, 48 h; further: potency means the concentration at half of the fitted maximal effect; % of control where 0% means no effect; nearly all actives have a fitted effect of over 55% in size
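DNA re-replication was detected as more nuclei of elevated Hoechst intensity after 48 hr exposure to compound (23 nL pinned per well of 250 cells).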
The depositor's hits bear a star; ? = inconclusive; . = not tested or not shown; [ ] = remark or other dose. An excerpt weighted towards active compounds, which were near 4.3% of everything screened. Unless noted, the call rests on the fitted dose curve; in most records, active means well fitted activation curve with a large enough effect; inconclusive means small, poorly fitted or top-dose-only effect; inactive means no such curve, though single readings can be large or run the other way.

SMILES | MCF10A rerep | Giardia killer | uPA generation | SW480 rereplic
Cc1ccc(NC(=O)Cc2ccc(Cl)cc2)cc1S(=O)(=O)N1CCCCCC1 | 11.9% | 9.3 | 10.3% | -30.1%
COCCCNc1nnc(Cc2ccc(Cl)cc2)c(=O)[nH]1 | 0.517µM* | 7.6 | ? | ?
C(=N\N1CCN(Cc2cccc3ccccc23)CC1)/c1cccnc1 | 25.9µM* | 7.9 | . | -0.2%
CC(=O)Oc1c(C)cc(Cl)cc1C(=O)Nc1ccc([N+](=O)[O-])cc1Cl | 16.8% | 4.6 | ? | 6.51µM*
CCCN(CC(=O)Nc1ccc(F)c(F)c1F)C(=O)Cc1ccc(OC)c(S(=O)(=O)N2CCOCC2)c1 | 0.4% | -4.5 | 5.5% | 1.9%
Cc1nc([N+](=O)[O-])c(Sc2nc3ccccc3[nH]2)n1Cc1ccccc1 | ? | 9.6 | -7.1% | ?
CC1CCN(C(=O)c2[nH]cnc2C(=O)Nc2nccs2)CC1 | -0.6% | -15.0 | 3.3% | -16.5%[9.22 µM]
CCc1cccc2sc(N(CCCN3CCOCC3)C(=O)CS(=O)(=O)c3ccccc3)nc12 | 1.9% | 8.8 | -0.3% | 0.2%
CC(C)(C)C1CCC(OCC(O)CN2CCN(c3ccccc3)CC2)CC1 (centres undefined) | 20.6µM* | -1.2 | 0.0% | 1.6%
CCN(CC)CCCNC(=O)C1CCC(CNS(=O)(=O)c2c(C)cc(C)cc2C)CC1 (centres undefined) | 20.6µM* | 18.8 | ? | -6.6%
CC(=O)N(C1=C(N2CCOCC2)C(=O)c2ccccc2C1=O)c1ccc(C(=O)O)cc1 | ? | 10.0 | 2.8% | 4.11µM*
CCCCCCSc1cccc(-c2nc3cc(C)ccn3c2NCc2ccccc2)c1 | ? | 9.1 | -11.8% | -6.2%
COc1ccc(Nc2nc(N)c([N+](=O)[O-])c(NC3CCCCC3)n2)cc1 | 16.4µM* | -0.6 | -2.3% | ?
CN1CCCN(C(=O)c2ccc(Cl)s2)CC1 | -0.3% | 2.8 | 3.3% | 2.3%
CCC(C)(Oc1ccc(C2(c3ccc(OC(C)(CC)C(=O)O)cc3)CCCCC2)cc1)C(=O)O (centres undefined) | 0.3% | . | . | -6.6%
CC1=C(C(=O)N(C)C)C(c2ccc(N3CCOCC3)cc2)NC(=O)N1 (centres undefined) | 0.92µM* | 5.4 | -5.1% | 18.4µM*
Nc1c(C(=O)N2CCOCC2)sc2nc(N3CCOCC3)c3c(c12)CCCC3 | 15.1% | -25.5 | -5.2% | -10.9%
COc1cccc2sc(N(CCN(C)C)C(=O)/C=C/c3cccs3)nc12 | ? | 24.0 | ? | 17.8%
CC(=O)c1c(C)[nH]c(C(=O)CSc2nnc(-c3cccs3)n2Cc2ccccc2)c1C | 20.6µM* | 7.1 | . | 19.9%
O=C(CSc1nnc(-c2ccc(C(F)(F)F)cn2)s1)c1ccc(Cl)cc1 | 0.0% | 12.6 | 5.7% | -7.2%
O=S(=O)(c1cccc(F)c1)N1CCN(c2nc(-c3cccs3)nc3ccccc23)CC1 | . | -16.9 | . | .
O=C(Cc1cccc(NC(=O)C2CCN(C(=O)CCc3ccccc3)CC2)c1)Nc1cccc(C(=O)N2CCCC2)c1 | -10.3% | -25.5 | 4.3% | -12.8%
COP(=O)(OC)c1nc(-c2cccc3ccccc23)oc1NCc1ccccc1 | 18.4µM* | -11.6 | -0.9% | 13µM*
C=C[C@@H]1[C@@H](C)[C@H](C)C(=O)C([C@H](O)C(C)C)[C@@H]1C (some centres undefined) | . | 0.0 | . | .
Cc1ccnc(NC(c2cccnc2)c2ccc3cccnc3c2O)c1 (centres undefined) | ? | 3.0 | -6.5% | 3.26µM*
SMILES | MCF10A rerep | Giardia killer | uPA generation | SW480 rereplic
O=C(CCSCCC(=O)NN=Cc1ccccc1O)NN=Cc1ccccc1O | 16.4µM* | -8.6 | -5.8% | -4.6%
C=CC[C@@H]1/C=C(\C)C[C@H](C)C[C@H](OC)[C@H]2O[C@@](O)(C(=O)C(=O)N3CCCC[C@H]3C(=O)O[C@H](/C(C)=C/[C@@H]3CC[C@@H](O)[C@H](OC)C3)[C@H](C)[C@@H](O)CC1=O)[C@H](C)C[C@@H]2OC | 0.6% | . | . | ?
Cc1ccccc1-c1ccc(/C=C2/SC(N3CCOCC3)=NC2=O)o1 | 16.4µM* | -0.5 | 9.8% | ?
CO[C@H]1/C=C/O[C@@]2(C)Oc3c(C)c(O)c4c(O)c(c(/C=N\N5CCN(C6CCCC6)CC5)c(O)c4c3C2=O)NC(=O)/C(C)=C\C=C\[C@H](C)[C@H](O)[C@@H](C)[C@@H](O)[C@@H](C)[C@H](OC(C)=O)[C@@H]1C | 7.9% | . | . | ?
C=C1CC2C(CCC3(C)C2CCC3(O)C(C)=O)C2(C)CCC(=O)C=C12 (centres undefined) | 23.1µM* | 9.2 | -8.6% | -11.4%[9.22 µM]
CCn1nc(NC(=O)c2cccnc2)c2cc3ccccc3nc21 | ? | 8.2 | . | 2.7%
